According to PubChem BioAssay:
Active and inactive are the calls of the source.

How the values were obtained:
[1] = binders of probe aFSTL3 on microarray, primary screen, stem cell growth factor project, biochemical, small-molecule microarray, fluorescence 635/667 (AID 1064); conditions: higher = more signal;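 further: measures binding of the biotinylated anti-FSTL3 antibody to printed compounds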
[2] = binders from COS7 lysate, DM2A8 probe, primary screen, torsin A project, cell lysate, small-molecule microarray, fluorescence 635/667 (AID 1065); conditions: higher = more signal, COS7 lysate expressing mutant human TOR1A
[3] = binders of probe aFGF2 on microarray, primary screen, stem cell growth factor project, biochemical, small-molecule microarray, fluorescence 635/667 (AID 1067); conditions: higher = more signal;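 further: measures binding of biotinylated aFGF2 protein to printed compounds on slides; z-score merges feature fluorescence and signal-to-noise across triplicate slides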
[4] = binders of probe aFGF10 on microarray, primary screen, stem cell growth factor project, biochemical, small-molecule microarray, fluorescence 635/667 (AID 1071); conditions: higher = more signal;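 further: score merges 667 nm spot intensity and signal to noise from triplicate slides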
[5] = molecular target: Neurogenic locus notch homolog protein 2 (Homo sapiens) (UniProt Q04721); assay: Notch2 binders on small-molecule microarrays, primary screen, biochemical, small-molecule microarray, 635 nm fluorescence, stem cell growth factors (AID 1073); conditions: Notch2 binding, higher = more signal
[6] = molecular target: Pro-neuregulin-1, membrane-bound isoform (Homo sapiens) (UniProt Q02297); assay: NRG1 binders on small-molecule microarrays, primary screen, psychiatric disease protein project, biochemical, small-molecule microarray, fluorescence 635/667 (AID 1075); conditions: NRG1 binding, 635 nm fluorescence, higher = more signal;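 further: score combines 667 nm spot fluorescence with signal to noise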
[7] = tested on: Neuregulin-1 EGF-like domain; assay: binders of neuregulin-1 EGF-like domain, primary screen, biochemical, small-molecule microarray, 635 nm fluorescence (AID 1081); conditions: small-molecule microarray binding, higher = more signal;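 further: binding of the protein to compounds printed on small-molecule microarray slides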
[8] = FRG1 promoter luciferase signal modulators, primary screen, FRG1 inhibition for FSHD, cell-based, C2C12 myotubes, firefly/Renilla luciferase, luminescence (AID 1084); conditions: higher = more signal, called active from +8 up or from −8 down
[9] = binders of probe aFST on microarray, primary screen, stem cell growth factor project, biochemical, small-molecule microarray, fluorescence 635/667 (AID 1086); conditions: higher = more signal;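 further: score merges 667 nm fluorescence with signal-to-noise of each printed compound spot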
[10] = binders of probe aHhip on microarray, primary screen, stem cell growth factor project, biochemical, small-molecule microarray, fluorescence 635/667 (AID 1087); conditions: higher = more signal;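 further: score merges spot fluorescence at 667nm with spot signal to noise ratio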
[11] = tested on: PRMT1 (protein arginine N-methyltransferase 1); assay: PRMT1 binders on small-molecule microarrays, primary screen, biochemical, small-molecule microarray, 635 nm fluorescence (AID 1088); conditions: small-molecule microarray binding, higher = more signal;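 further: binding of Prmt1 protein to compounds spotted on small-molecule microarray slides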
[12] = yeast growth modulation, basal conditions, primary screen, YJM789 clinical isolate, OD600, 24 h (AID 1089);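 further: growth of clinical yeast isolate S. cerevisiae YJM 789 seeded 1000 cells per well; test concentration not given here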; conditions: S. cerevisiae YJM789 growth, higher = more signal, called active from +8 up or from −8 down
[13] = fission yeast growth modulation, primary screen, strain 972, OD600, 24 h, no modulator (AID 1090);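 further: basal condition with compound alone and no growth modifier present; test concentration not given here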; conditions: S. pombe 972 growth, higher = more signal, called active from +8 up or from −8 down
[14] = S. cerevisiae growth modulation with rapamycin, primary screen, strain BY4716, OD600, 96 h (AID 1091); conditions: higher = more signal, called active from +8 up or from −8 down; further: test concentration not given here
[15] = molecular target: Torsin-1A-interacting protein 2 (Homo sapiens) (UniProt Q8NFQ8); assay: LULL1 binders on small-molecule microarray, primary screen, cell lysate, human LULL1 lysate, 635/667 nm fluorescence (AID 1092); conditions: hLULL1 lysate binding, 635 nm fluorescence, higher = more signal;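 further: probe is lysate of COS7 cells overexpressing human LULL1; score merges per-feature 667 nm fluorescence with signal-to-noise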
[16] = E. coli growth modulation, two-sided OD650, primary screen, E. coli filamentation project, strain DRC41, 24 h (AID 1093); conditions: OD650, 24 h, higher = more signal, called active from +8 up or from −8 down;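 further: MC1000 strain lacking acrAB efflux and sulA so SOS filamentation is blocked; test concentration not given here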
[17] = small-molecule microarray binders of probe aLefty2, primary screen, biochemical, biotinylated probe, 635/667 nm fluorescence (AID 1094); conditions: higher = more signal;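 further: score merges spot fluorescence near 667 nm with spot signal-to-noise ratio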
[18] = tested on: Noggin (protein binding on small-molecule microarray); assay: Noggin binders on small-molecule microarray, primary screen, biochemical, 635/667 nm fluorescence (AID 1095); conditions: 635 nm fluorescence, higher = more signal;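 further: score merges 667 nm feature fluorescence with signal to noise over triplicate slides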
[19] = molecular target: Neurogenic locus notch homolog protein 3 (Homo sapiens) (UniProt Q9UM47); assay: NOTCH3 binders on small-molecule microarray, primary screen, biochemical, 635/667 nm fluorescence (AID 1096); conditions: NOTCH3 binding, 635 nm fluorescence, higher = more signal
[20] = small-molecule microarray binders of probe aEGFR, primary screen, biochemical, biotinylated probe, 635/667 nm fluorescence (AID 1097); conditions: higher = more signal;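 further: probe is a biotinylated anti-EGFR antibody binding compounds printed on slides; score combines fluorescence near 667 nm and signal to noise of each spot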

Neurogenic locus notch homolog protein 3 (Homo sapiens), sequence (Q9UM47 whole entry, looked up): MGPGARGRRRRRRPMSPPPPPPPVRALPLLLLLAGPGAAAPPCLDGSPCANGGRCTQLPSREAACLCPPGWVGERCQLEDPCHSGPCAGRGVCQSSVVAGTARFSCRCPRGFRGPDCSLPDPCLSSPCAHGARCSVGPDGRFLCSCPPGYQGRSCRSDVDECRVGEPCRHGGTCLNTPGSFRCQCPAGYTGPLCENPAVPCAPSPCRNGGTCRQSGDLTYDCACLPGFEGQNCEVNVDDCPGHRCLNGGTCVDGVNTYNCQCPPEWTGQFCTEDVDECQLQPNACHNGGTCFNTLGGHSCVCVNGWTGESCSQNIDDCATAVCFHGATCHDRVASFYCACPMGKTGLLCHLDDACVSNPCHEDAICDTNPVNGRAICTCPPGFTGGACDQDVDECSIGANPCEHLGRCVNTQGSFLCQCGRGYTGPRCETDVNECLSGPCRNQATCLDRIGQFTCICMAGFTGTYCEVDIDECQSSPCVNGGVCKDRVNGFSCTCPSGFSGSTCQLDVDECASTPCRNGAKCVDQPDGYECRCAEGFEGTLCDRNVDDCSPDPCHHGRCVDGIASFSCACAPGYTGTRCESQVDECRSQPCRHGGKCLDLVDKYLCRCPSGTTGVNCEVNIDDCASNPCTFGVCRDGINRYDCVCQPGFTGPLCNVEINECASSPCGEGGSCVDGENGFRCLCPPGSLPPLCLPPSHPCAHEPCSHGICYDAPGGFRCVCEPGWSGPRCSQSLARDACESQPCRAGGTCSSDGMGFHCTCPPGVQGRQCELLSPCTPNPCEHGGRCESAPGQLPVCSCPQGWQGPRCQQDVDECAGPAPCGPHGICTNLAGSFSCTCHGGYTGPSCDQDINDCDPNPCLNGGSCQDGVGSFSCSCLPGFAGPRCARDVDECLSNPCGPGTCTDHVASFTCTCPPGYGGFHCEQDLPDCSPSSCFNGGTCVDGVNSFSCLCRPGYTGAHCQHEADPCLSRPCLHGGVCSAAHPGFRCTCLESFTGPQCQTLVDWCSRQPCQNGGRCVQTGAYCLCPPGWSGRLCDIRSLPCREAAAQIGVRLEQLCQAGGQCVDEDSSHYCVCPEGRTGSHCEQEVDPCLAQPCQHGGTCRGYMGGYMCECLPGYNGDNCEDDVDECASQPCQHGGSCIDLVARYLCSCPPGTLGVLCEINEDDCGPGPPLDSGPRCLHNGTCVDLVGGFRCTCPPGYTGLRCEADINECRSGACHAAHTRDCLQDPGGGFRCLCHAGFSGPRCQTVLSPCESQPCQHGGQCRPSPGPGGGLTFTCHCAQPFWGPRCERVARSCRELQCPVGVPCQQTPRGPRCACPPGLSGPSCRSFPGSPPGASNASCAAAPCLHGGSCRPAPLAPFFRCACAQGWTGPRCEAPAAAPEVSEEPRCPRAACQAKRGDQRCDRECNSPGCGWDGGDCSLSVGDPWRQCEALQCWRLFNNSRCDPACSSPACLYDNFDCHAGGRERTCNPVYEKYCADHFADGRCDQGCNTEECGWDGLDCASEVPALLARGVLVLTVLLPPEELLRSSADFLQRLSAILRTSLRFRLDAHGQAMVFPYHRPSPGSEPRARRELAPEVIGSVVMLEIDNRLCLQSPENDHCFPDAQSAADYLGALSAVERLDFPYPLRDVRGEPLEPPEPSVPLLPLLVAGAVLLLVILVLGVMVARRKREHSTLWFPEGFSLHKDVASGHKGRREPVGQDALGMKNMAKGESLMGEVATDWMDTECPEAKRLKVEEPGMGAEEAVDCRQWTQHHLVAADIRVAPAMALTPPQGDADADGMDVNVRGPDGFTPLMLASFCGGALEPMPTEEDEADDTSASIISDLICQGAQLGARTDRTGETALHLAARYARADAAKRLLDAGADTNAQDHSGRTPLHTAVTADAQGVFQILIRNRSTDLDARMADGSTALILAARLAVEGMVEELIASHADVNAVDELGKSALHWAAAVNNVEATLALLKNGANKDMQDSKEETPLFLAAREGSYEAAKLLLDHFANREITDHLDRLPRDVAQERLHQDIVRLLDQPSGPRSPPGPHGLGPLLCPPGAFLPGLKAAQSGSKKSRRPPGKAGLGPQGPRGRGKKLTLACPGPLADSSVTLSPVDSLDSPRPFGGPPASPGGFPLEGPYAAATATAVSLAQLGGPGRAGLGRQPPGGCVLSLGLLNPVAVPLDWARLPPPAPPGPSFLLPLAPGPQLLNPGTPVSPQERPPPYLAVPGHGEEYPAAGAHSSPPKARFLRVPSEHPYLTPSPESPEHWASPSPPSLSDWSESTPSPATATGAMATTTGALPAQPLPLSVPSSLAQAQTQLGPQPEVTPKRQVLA
Pro-neuregulin-1, membrane-bound isoform (Homo sapiens), sequence (Q02297 whole entry, looked up, the tested form may be a part, canonical isoform): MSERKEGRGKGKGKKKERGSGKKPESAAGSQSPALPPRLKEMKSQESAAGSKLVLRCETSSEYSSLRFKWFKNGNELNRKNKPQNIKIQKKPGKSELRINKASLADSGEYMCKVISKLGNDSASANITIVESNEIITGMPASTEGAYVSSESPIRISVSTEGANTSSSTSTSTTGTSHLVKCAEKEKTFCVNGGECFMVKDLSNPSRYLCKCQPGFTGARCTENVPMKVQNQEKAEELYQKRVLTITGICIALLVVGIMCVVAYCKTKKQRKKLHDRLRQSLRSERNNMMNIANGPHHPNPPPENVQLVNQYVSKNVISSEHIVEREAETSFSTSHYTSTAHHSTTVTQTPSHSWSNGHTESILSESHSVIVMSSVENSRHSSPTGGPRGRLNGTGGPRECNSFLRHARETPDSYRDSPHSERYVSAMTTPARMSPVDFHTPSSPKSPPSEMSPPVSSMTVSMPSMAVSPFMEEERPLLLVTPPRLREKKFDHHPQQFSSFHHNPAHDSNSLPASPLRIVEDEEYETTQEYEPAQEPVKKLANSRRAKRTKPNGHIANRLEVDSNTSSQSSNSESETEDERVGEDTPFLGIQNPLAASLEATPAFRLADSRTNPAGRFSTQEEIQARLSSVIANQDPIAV
Torsin-1A-interacting protein 2 (Homo sapiens), sequence (Q8NFQ8 whole entry, looked up): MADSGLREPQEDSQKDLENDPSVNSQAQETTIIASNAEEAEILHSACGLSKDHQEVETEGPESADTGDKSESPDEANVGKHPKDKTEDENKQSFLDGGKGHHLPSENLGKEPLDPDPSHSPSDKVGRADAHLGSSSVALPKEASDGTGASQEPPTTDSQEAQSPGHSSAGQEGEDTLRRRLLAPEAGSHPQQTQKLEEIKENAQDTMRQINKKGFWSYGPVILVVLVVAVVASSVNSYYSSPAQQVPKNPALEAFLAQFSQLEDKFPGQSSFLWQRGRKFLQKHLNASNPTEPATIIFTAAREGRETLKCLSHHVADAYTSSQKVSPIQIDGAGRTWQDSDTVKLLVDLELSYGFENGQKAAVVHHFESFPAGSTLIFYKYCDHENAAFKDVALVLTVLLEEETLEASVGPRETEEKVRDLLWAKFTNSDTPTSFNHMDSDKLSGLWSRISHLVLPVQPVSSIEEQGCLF

Row | Compound | composite z-score [1] | composite z-score [2] | composite z-score [3] | composite z-score [4] | composite z-score [5] | composite z-score [6] | composite z-score [7] | z-score [8] | composite z-score [9] | composite z-score [10] | composite z-score [11] | z-score [12] | z-score [13] | z-score [14] | composite z-score [15] | z-score [16] | composite z-score [17] | composite z-score [18] | composite z-score [19] | composite z-score [20]
1 | CCOC(=O)[C@H](Cc1ccccc1)NC(=O)CCC1CC(OC(=O)NCCc2ccc(F)cc2)CC2(CCCC(COC(=O)NCCOc3ccccc3)O2)O1 (stereo not given in full) | -0.493 | 1.34 | -0.129 | 0.813 | 1.17 | 0.843 | 1.03 | -0.997 (inactive) | 0.564 | 0.162 | 1.53 | -0.0952 (inactive) | 0.549 (inactive) | 0.0763 (inactive) | 2.18 | 0.384 (inactive) | -0.0907 | 0.492 | 1.07 | 0.0009
2 | Cc1cc(C)c(-c2cc([C@H](C)ON=C[C@@H](C)[C@H](OCc3ccccc3)C(C)C)on2)c(C)c1 | -0.355 | 0.298 | -0.0901 | 0.0823 | -0.637 | -0.529 | -1.22 | 0.239 (inactive) | -0.342 | 0.0505 | -0.903 | 0.0494 (inactive) | 0.217 (inactive) | 0.817 (inactive) | -0.91 | -0.461 (inactive) | 0.0469 | 0.481 | 0.0065 | -0.067
3 | CCOC(=O)NN=C1C[C@@H](O)[C@@H](O)[C@@H]2[C@@H]3C(=O)N(C[C@@H]4CCCO4)C(=O)[C@@H]3CC[C@H]12 | -0.548 | -0.274 | -0.0217 | 0.217 | 0.701 | 0.203 | 0.34 | 0.577 (inactive) | -0.0482 | -0.143 | 0.611 | -1.43 (inactive) | -0.318 (inactive) | -0.0602 (inactive) | 0.448 | 0.416 (inactive) | -0.179 | 0.481 | 0.411 | -0.0668
4 | CC(C)=CCCC(C)=CCON=C1C[C@@H](O)[C@@H](O)[C@@H]2[C@@H]3C(=O)N(Cc4ccc5c(c4)OCO5)C(=O)[C@@H]3CC[C@@H]12 | -0.316 | -0.777 | -0.241 | 0.31 | 0.397 | 0.364 | 0.974 | 0.397 (inactive) | 0.396 | -0.0618 | 1.54 | 0.0718 (inactive) | 1.03 (inactive) | -0.864 (inactive) | 2.06 | 0.813 (inactive) | 0.0478 | 0.837 | 0.983 | -0.0432
5 | CC(CCN1CCCCc2nc(C)c(C)cc21)=NO[C@H](C)c1cn([C@@H]2COC[C@H]2O)nn1 | -0.565 | 2.25 | -0.126 | 0.517 | 1.11 | 0.172 | 1.18 | 0.227 (inactive) | 0.462 | -0.0772 | 1.19 | 0.565 (inactive) | 1.07 (inactive) | 0.601 (inactive) | 0.967 | 0.681 (inactive) | 0.0636 | 1.51 | 0.486 | 0.267
6 | CCO[C@H](c1cc(OC)cc([N+](=O)[O-])c1OC)[C@H](C)[C@@H](OC)[C@H](C)C=CCC(=O)OC | 0.0456 | 0.32 | -0.0241 | -0.105 | 0.174 | 0.339 | 0.66 | -0.0602 (inactive) | 0.414 | -0.317 | 0.836 | 0.443 (inactive) | -0.463 (inactive) | -0.604 (inactive) | 0.945 | -0.466 (inactive) | 0.0632 | -0.0645 | 1.06 | -0.0069
7 | C=CC[C@@H]1C=C[C@H](ON=C[C@@H](NS(=O)(=O)c2ccc(C)cc2)[C@H](C)C=CCC(=O)OC)[C@@H](CO)O1 | -0.172 | 0.571 | -0.134 | 0.2 | -0.0681 | -0.209 | 0.476 | -0.0545 (inactive) | -0.0961 | 0.289 | -0.248 | -0.605 (inactive) | 0.757 (inactive) | -0.0333 (inactive) | 0.324 | 0.354 (inactive) | -0.11 | 0.659 | -0.531 | -0.0715
8 | CC[C@@H](c1ccccc1)n1c(=O)n2n(c1=O)[C@H]1[C@H](O)[C@@H]3O[C@@H]3C(=NOCc3ccccc3)[C@H]1CC2 | 0.83 | 0.374 | -0.172 | 0.0913 | 0.57 | 0.834 | 0.504 | 2.67 (inactive) | -0.0575 | -0.13 | -0.454 | 0.183 (inactive) | -1.17 (inactive) | 0.191 (inactive) | 0.786 | -0.866 (inactive) | -0.132 | 1.3 | 0.81 | -0.0824
9 | C=CC[C@@H]1C=CC(ON=C(C)C)[C@@H](CO)O1 (stereo not given in full) | 0.0856 | -0.809 | -0.196 | -0.246 | -0.561 | -0.34 | -0.0889 | 1.35 (inactive) | -0.238 | 0.107 | -0.316 | 1.03 (inactive) | 0.446 (inactive) | 1.16 (inactive) | -0.632 | 0.452 (inactive) | -0.103 | -0.117 | -1.08 | -0.215
10 | COC(=O)CC=C[C@@H](C)[C@@H](C=NOC[C@@H](O)[C@H]1O[C@@H]2OC(C)(C)O[C@@H]2[C@H]1O)OC | 0.354 | 0.937 | -0.0996 | 0.197 | 0.427 | -0.0348 | 0.205 | 0.195 (inactive) | -0.456 | 0.221 | 0.297 | 0.439 (inactive) | 0.429 (inactive) | 0.303 (inactive) | 0.31 | -0.125 (inactive) | -0.183 | 0.505 | 0.845 | 0.0536
11 | CCOC(=O)[C@H](CC(C)C)NC(=O)CCC1CC(OC(=O)NCc2ccc3c(c2)OCO3)CC2(CCCC(COC(=O)NCCc3ccc(Cl)cc3)O2)O1 (stereo not given in full) | -0.549 | -0.08 | -0.129 | 0.744 | 0.331 | 1.1 | 0.993 | 0.924 (inactive) | -0.0845 | -0.0237 | 1.3 | -1.06 (inactive) | -0.571 (inactive) | -1.81 (inactive) | 1.39 | 0.544 (inactive) | -0.0615 | 0.553 | 0.951 | 0.065
